Laboratory results published in PubChem BioAssay.
Where “and” joins values, the source holds several entries; their conditions need not be identical. Equal values may be shown once. A number with no mark means an inactive call. No rule for the calls is given here.

Biological target: Pantothenate synthetase (Mycobacterium tuberculosis (strain ATCC 25618 / H37Rv)) (UniProt P9WIL5)
Experiment: Coupled enzyme confirmation of inhibitors against recombinant Mtb PanC (AID 375);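 also: 0% = full reaction with vehicle and 100% = no enzyme background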
Conditions: coupled enzyme assay; at 10 µM, active compounds read high

Chain of Pantothenate synthetase (Mycobacterium tuberculosis (strain ATCC 25618 / H37Rv)) (P9WIL5 whole entry, looked up): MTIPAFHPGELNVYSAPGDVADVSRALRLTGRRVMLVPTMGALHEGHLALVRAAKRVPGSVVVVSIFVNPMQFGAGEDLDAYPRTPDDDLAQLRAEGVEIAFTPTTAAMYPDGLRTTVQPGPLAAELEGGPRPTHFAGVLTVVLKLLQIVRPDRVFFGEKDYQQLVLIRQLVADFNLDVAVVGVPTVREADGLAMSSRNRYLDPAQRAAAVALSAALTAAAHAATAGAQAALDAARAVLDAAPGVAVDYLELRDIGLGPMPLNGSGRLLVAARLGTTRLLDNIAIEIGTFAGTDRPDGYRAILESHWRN

Compound	inhibition
Cc1ccc(S(=O)(=O)N2CCCC2)cc1S(=O)(=O)N1CCCC1	0%
CC(Sc1nc(-c2ccccc2)cc(C(F)(F)F)n1)C(=O)N1CCC(C(N)=O)CC1 (stereo not given)	0%
COc1nc(N2CCOCC2)nc(-n2cccc2)n1	2%
CCOC(=O)C1CCCN(CCC(C)c2ccccc2)C1 (stereo not given)	1%
CC(C)C(c1nnnn1C1CCCC1)N1CCN(C(=O)c2ccco2)CC1 (stereo not given)	3%
O=C(OCc1nnc(-c2ccccc2)o1)c1ccc2ccccc2n1	1%
O=C(NCc1ccc2c(c1)OCO2)c1ccc(NS(=O)(=O)c2ccc3c(c2)OCCO3)cc1	0%
COCCNC(=O)C(c1ccc(C)o1)N(Cc1ccc(OC)cc1)C(=O)Cn1nnc2ccccc21 (stereo not given)	1%
Cn1c(=O)[nH]c(=O)c2c1nc(N1CCNCC1)n2CCOc1ccccc1	0%
CC(=O)Nc1ccc(Oc2ccc3nc(C)[nH]c3c2)cc1	0%
COC(=O)C1CCN(C(=O)c2sc3nc(-c4ccc(F)cc4)cn3c2C)CC1	0%
CCOC(=O)c1ccccc1NC1CC(=O)N(c2ccccc2C)C1=O (stereo not given)	0%
CCn1c2ccccc2c2cc(NC(=O)Cc3ccc(S(=O)(=O)N4CCOCC4)s3)ccc21	0%
Cc1[nH]c(C(=O)N2CCCCC2)c(C)c1C(=O)NC1CCCCC1	4%
COc1ccc(C(=O)Cn2nnc(-c3cccs3)n2)cc1	0%
c1ccc(CNc2ccc3c(c2)ncn3C2CCCCC2)nc1	0%
CC(=O)NCc1cccc(CNC(C)=O)n1	11%
Cc1c(C=NCCOCc2ccccc2)cnn1C	0%
O=C(O)C1C2C=CC(O2)C1C(=O)NCc1ccc(Cl)cc1 (stereo not given)	13%
CC(=O)NC(=O)NC1CSCC1OC(C)=O (stereo not given)	4%

Compound	inhibition
CN(C)c1nc(Oc2ccc(N)cc2)nc(N(C)C)n1	0%
Cc1c(C(=O)O)c(-c2ccccc2)nn1-c1ccccc1	2%
CC(c1ccccc1)N1C(=O)c2ccc(C(=O)NCc3ccco3)cc2C1=O (stereo not given)	1%
Cc1nnc(SCc2cnc(-c3ccccc3)o2)[nH]c1=O	0%
CCN(CC)CC(=O)Nc1c(C)cccc1C	7% and 0%
COc1ccc(C(N)=O)cc1N	0%
Cc1ccc(N(C)C(=O)N2CCN(c3ccccn3)CC2)cc1	0%
O=C(CN1C(=O)COc2ccccc21)N(Cc1cccnc1)Cc1ccccc1F	0%
COCCNC(=O)CC(NS(=O)(=O)c1ccc(NC(C)=O)cc1)C(C)C (stereo not given)	0%
Cc1ccccc1N1CC(c2nc3ccccc3[nH]2)CC1=O (stereo not given)	0%
CN(C)CCN1C(=O)c2oc3ccc(Cl)cc3c(=O)c2C1c1cccc(Br)c1 (stereo not given)	0%
Cc1nc2ccccc2c2oc(C(=O)NCCCN3CCCC3=O)cc12	7%
COCC(=O)Nc1sc2c(c1C(=O)OC)CCC(C)C2 (stereo not given)	6%
COC(=O)CSc1nc2sc3c(c2c(=O)n1C1CCCCC1)CCN(C)C3	0%
CCOc1ccc(OCC)c(NS(=O)(=O)c2ccc3c(c2)n(C)c(=O)c(=O)n3C)c1	3%
CC(=O)N1CCN(c2ccc(S(=O)(=O)N3CCCCC3)cn2)CC1	0%
O=C(Nc1ccccc1-c1ccccc1)NC1CCN(CC(=O)N2CCOCC2)CC1	0%
COc1ccc(C(=O)CN2C3=NCCCN3c3ccccc32)cc1OC	0%
O=C1CCCc2c1cc(C(=O)NCc1ccco1)c(=O)n2-c1ccc(Cl)cc1	9%
COc1cc2c(OC)cccc2cc1C(=O)O	0%
